# Test results taken from PubChem BioAssay AID624296 (National Center for Advancing Translational Sciences (NCATS), 2012).
# In all, about 350,000 compounds went through this assay and about 9,900 (2.8%) were called active. Entries that show only a call come without a potency. Roughly 15% stayed inconclusive and do not appear here. Calls come from the whole dose curve; as a rule, active = well fitted activation curve with a large enough effect; inconclusive = small, poorly fitted or top-dose-only effect; inactive = no such curve, though single readings can be large or run the other way. Many of the other results were omitted from the sample, so actives are more common in it than they were.
# Assay: A quantitative high throughput screen for small molecules that induce DNA re-replication in MCF 10a normal breast cells. Note: nearly all actives have a fitted effect of over 50% in size.
# Details: MCF 10A DNA re-replication, Hoechst nuclear intensity, 48 h; series mostly up to 46.1 µM
# Potency is the fitted concentration of half-maximal effect.
row,SMILES,Potency
1,COc1cc(NC(=O)c2cccnc2SC)cc(OC)c1,inactive
2,O=c1cc(N2CCN(Cc3ccccc3)CC2)c(-c2ccccc2)n[nH]1,inactive
3,O=C(Nc1ccc(N2CCOCC2)cc1)c1cccc(S(=O)(=O)N2CCOCC2)c1,inactive
4,COc1cccc(NC(=O)CN(C)C(=O)/C=C/c2cn(-c3ccccc3)nc2-c2cccs2)c1,inactive
5,Cc1ccc2cc(/C=N/Nc3ccc(C(=O)O)cc3)c(Cl)nc2c1,6.51 µM (active)
6,COc1ccc(CC(=O)Nc2nc(-c3ccc(F)c(F)c3)cs2)cc1OC,inactive
7,Cc1cc(N2CCN(S(=O)(=O)c3ccc(C)c(C)c3)CC2)c2ccccc2n1,10.3 µM (active)
8,C/C(CC(=O)NCc1ccc(Cl)cc1)=N\NC(=O)COc1ccc(C)cc1Br,5.8 µM (active)
9,Cc1cccc2cc3c(N)c(C(=O)N4CCCc5ccccc54)sc3nc12,1.3 µM (active)
10,C[n+]1cccc(C(=O)O)c1,inactive
11,CN(C)S(=O)(=O)c1ccc(C(=O)NCC(C)(C)N2CCOCC2)cc1,inactive
12,CN(CCc1ccccc1)C(=O)c1cccc(NC(=O)Cc2ccc([N+](=O)[O-])cc2)c1,inactive
13,C=CC1=C(C(=O)O)N2C(=O)[C@@H](NC(=O)/C(=N\OCC(=O)O)c3csc(N)n3)[C@H]2SC1,inactive
14,CCOC(=O)c1ccccc1NS(=O)(=O)c1c(C)nc2sccn2c1=O,inactive
15,COc1cc(CNCCN(C)C)ccc1OCc1c(F)cccc1Cl,inactive
16,Cc1cccn2c(=O)c3cc(C(=O)NCC4CCCO4)c(=N)n(Cc4ccc(F)cc4)c3nc12 (stereo not drawn),1.84 µM (active)
17,CCCOc1ccc(C(=O)NCCc2ccccc2)cc1,inactive
18,O=C1CC(c2ccccc2)C(c2ccccc2)=NN1 (stereo not drawn),inactive
19,CCOc1cc(C=NNC(=O)CCCC(=O)NN=Cc2ccc(O)c(OCC)c2)ccc1O,inactive
20,CCOC(=O)CC(=O)CSc1nc(-c2ccccc2)cc(-c2ccc(Cl)cc2)c1C#N,11.6 µM (active)
21,CC1=Nn2c(nnc2-c2ccccc2)SC1,inactive
22,COc1ccc(C(=O)NCC2CCCCC2)cc1S(=O)(=O)N1CCCC1,inactive
23,COc1ccc(NS(=O)(=O)c2cccc(C(=O)NCCc3ccc(S(N)(=O)=O)cc3)c2)cc1,inactive
24,O=C(NCc1ccc2c(c1)OCO2)c1ccc(Cl)s1,inactive
25,Cc1cccc2c1N(CC(=O)OC(C)C)C(=O)C2=O,inactive
26,O=C(NCCc1ccc(F)cc1)c1ccc(S(=O)(=O)N2CCCCC2)cc1,inactive

row,SMILES,Potency
1,COc1cccc(/C(C)=N/Nc2ncc(Cl)cc2Cl)c1,inactive
2,O=C(OCCOc1ccccc1Cl)c1cc(S(=O)(=O)N2CCCCC2)ccc1N1CCOCC1,inactive
3,CCn1c(=O)cc(OCC(=O)NCCCN2CCN(c3cccc(Cl)c3)CC2)c2ccccc21,inactive
4,COCCCNC(=O)/C=C/c1ccc(OCc2c(F)cccc2Cl)cc1,inactive
5,Cc1ccc(COc2ccc(/C=N/NC(=O)CN3CCCCC3)cc2)cc1,inactive
6,CC(C)OC(=O)CN1C(=O)C(=O)c2ccccc21,23.1 µM (active)
7,CCCc1cc(=O)[nH]c(SCC(=O)Nc2ccc(C(=O)Nc3ccccc3OC)cc2)n1,inactive
8,COc1cc(NC(=O)c2ccccc2NS(=O)(=O)c2ccc(Cl)s2)cc(OC)c1,14.6 µM (active)
9,CCC1([N+](=O)[O-])COC(c2ccc(C(C)C)cc2)OC1 (stereo not drawn),inactive
10,Cc1cccc(C(=O)OCC(=O)NC(C)C2CC3CCC2C3)c1O (stereo not drawn),inactive
11,c1ccc(CCc2ccccn2)cc1,inactive
12,O=c1ccc2c(-c3ccccc3S(=O)(=O)O)c3ccc(O)c(O)c3oc-2c1O,inactive
13,Cc1onc(-c2ccccc2Cl)c1C(=O)OCc1nnc(-c2ccccc2)o1,inactive
14,O=C(O)CCCC(=O)Nc1ccccc1-n1ccnc1,inactive
15,Cc1nnc2n1N=C(c1ccccc1)CS2,inactive
16,O=C(Cc1csc(Nc2nc(=S)[nH]c3ccccc23)n1)NCCCN1CCN(c2cccc(Cl)c2)CC1,14.6 µM (active)
17,O=C(C1CC(=O)N(C2CCCC2)C1)N1CCN(c2cccc(C(F)(F)F)c2)CC1 (stereo not drawn),inactive
18,Cc1ccc(S(=O)(=O)Nc2ccc3c(c2)C(=O)N([C@H](C)CO)C[C@@H](C)[C@@H](CN(C)C(=O)Nc2cccc4ccccc24)O3)cc1,inactive
19,O=C1[C@@H](c2ccccc2)[C@@H](c2ccccc2)N1c1cccnc1,inactive
20,Cc1ccc(-n2c(=O)c(C#N)cc3c(=O)n4ccccc4nc32)cc1C,10.3 µM (active)
21,COc1ccccc1C(=O)N(C1=NC(C)CS1)c1ccc(Cl)cc1 (stereo not drawn),inactive
22,CN(CC(=O)Nc1ccc(Cl)c(C(F)(F)F)c1)C(=O)CCC(=O)c1ccccc1,inactive
23,CSc1ncccc1C(=O)NC1CCCCCC1,inactive
24,O=C(O)CCC(=O)N(Cc1cccs1)Cc1cccs1,inactive
25,COc1ccc(CCC(=O)Nc2ccc(Cl)c(S(=O)(=O)N3CCOCC3)c2)cc1OC,inactive
26,Cc1cc(NC(=O)C(C)SCC(=O)Nc2cccc(S(=O)(=O)N3CCCCCC3)c2)no1 (stereo not drawn),inactive

row,SMILES,Potency
1,Cc1ccc(S(=O)(=O)N(C)C)cc1NC(=O)CN1c2cccc3cccc(c23)S1(=O)=O,inactive
2,CCOCc1c(C(=O)N2CCN(Cc3ccc(Br)s3)CC2)oc2ccccc12,inactive
3,Cc1ccc(NC(=S)NC(=O)c2ccc(-c3ccccc3)cc2)cc1,inactive
4,CCN(CC(=O)Nc1ccccc1C(=O)NC1CC1)Cc1cccs1,inactive
5,COC(=O)c1sc(N2CCN(Cc3ccccc3)CC2)nc1N,inactive
6,Cc1ccc2nc(N3C(=O)C(O)=C(C(=O)c4ccco4)C3c3cccc(O)c3)sc2c1 (stereo not drawn),23.1 µM (active)
7,Cc1ccc(N2NC(=O)/C(=C/C=C/c3ccco3)C2=O)cc1C,23.1 µM (active)
8,CCOC(=O)c1c(-c2ccccc2)csc1NC(=S)NC(=O)c1ccccc1,inactive
9,Cc1ccc(F)cc1NC(=O)CSCc1c(C)noc1C,inactive
10,CCCCNC1(C#N)CCN(Cc2ccccc2)CC1,inactive
11,CCCn1nc(NS(=O)(=O)c2ccccc2)c2cc3cc(C)ccc3nc21,inactive
12,CSCCNC(=O)c1ccc2nc(Cc3ccccc3F)oc2c1,inactive
13,O=C(OCc1ccc(-c2ccccc2)cc1)c1cccc(O)c1,20.6 µM (active)
14,CSc1ncccc1C(=O)Nc1cccc(S(=O)(=O)N2CCOCC2)c1,inactive
15,O=C(CC(=O)c1cccnc1)c1ccccc1,inactive
16,CC(C)N(C(=O)CSc1nnc(NC2CC2)s1)c1ccccc1,inactive
17,O=C(COC(=O)c1ccc([N+](=O)[O-])o1)NC12CC3CC(CC(C3)C1)C2,inactive
18,Cc1ccc(S(=O)(=O)NC2CCCCCC2)cc1,inactive
19,N#Cc1ccccc1NC(=O)COc1c(Br)cc(Br)c2cccnc12,25.9 µM (active)
20,Oc1cccc(CCc2ccccn2)c1,inactive
21,COCCN1C(=O)N[C@@H](c2ccccc2)C(C(=O)OC)=C1C,inactive
22,CCN(c1ccccc1)S(=O)(=O)c1ccc(OCC(=O)N2CCCC2)cc1,inactive
23,O=C(c1c(F)cccc1Cl)N1CCN(S(=O)(=O)c2ccc3c(c2)OCCCO3)CC1,inactive
24,Cc1ccc(CC(=O)Nc2ccc(S(=O)(=O)N3CCOCC3)cc2)cc1C,inactive
25,CCCN(CC(=O)Nc1ccccc1C)C(=O)c1ccc(OCC(=O)N2CCOCC2)c(OCC)c1,inactive
26,O=C(COC(=O)c1ccccn1)Nc1cccc2ccccc12,inactive

row,SMILES,Potency
1,CC1CCCCC1NC(=O)Cn1cnc2c1c(=O)n(C)c(=O)n2C (stereo not drawn),inactive
2,CC(=O)NCCC(=O)Nc1nc(C)c(Cc2ccc3c(c2)OCO3)s1,inactive
3,CCOC(=O)C(=Cc1ccccc1OC)C(=O)OCC,14.6 µM (active)
4,COc1ccc2c(c1OC)C(=O)OC2Nc1nc(-c2ccccc2)cs1 (stereo not drawn),4.61 µM (active)
5,Cn1c(CC(=O)NNC(=O)c2ccccc2F)nc2ccccc21,inactive
6,C#CCOCCOCCOCCNc1nc(N2CCN(C(=O)[C@H](CCCN=C(N)N)n3cc(C(N)[C@@H](C)CC)nn3)CC2)nc(N2CCN(C(=O)[C@H](CO)n3cc([C@@H](N)C(C)C)nn3)CC2)n1 (stereo partly drawn),inactive
7,COC(=O)c1ccc(CNC(=O)Cn2cc(C)c(=O)[nH]c2=O)cc1,inactive
8,CC(=O)Nc1ccc(SC[C@H](Cc2ccccc2)N2CC[C@@H](C)CCC2=O)cc1,inactive
9,COc1cccc(C(=O)NNC(=O)/C=C/c2ccccc2)c1,inactive
10,Cc1ccc2c(CN3CCN(S(=O)(=O)c4ccccc4C(F)(F)F)CC3)cc(=O)oc2c1,inactive
11,COc1cc(NC(=O)c2[nH]cnc2C(N)=O)cc(C(=O)Nc2cccc(C(F)(F)F)c2)c1,7.31 µM (active)
12,Cc1ccc(C)c(S(=O)(=O)N(C)c2ccc(OC(=O)C3CCN(C(=O)c4ccc(F)cc4)CC3)cc2)c1,inactive
13,COc1ccc(S(=O)(=O)Nc2ccc3cn[nH]c3c2)cc1[N+](=O)[O-],inactive
14,C/C(=N\NC(=O)c1ccccc1F)c1ccccn1,23.1 µM (active)
15,CCOC(=O)N1CCN(C(=O)CSc2nc(C)nc3c2c(=O)n(C)c(=O)n3C)CC1,0.651 µM (active)
16,O=C(CN1C(=O)c2cccc3cccc1c23)Nc1ccccc1,20.6 µM (active)
17,Cc1ccc(OCC(=O)N2CCN(S(=O)(=O)c3ccc(Cl)s3)CC2)cc1C,inactive
18,COc1ccc(C2C(C#N)=C(N)Oc3cc(N)ccc32)cc1OC (stereo not drawn),18.4 µM (active)
19,Cc1cccc(OCC(=O)NC(=S)Nc2ccccc2N2CCOCC2)c1,inactive
20,CCCCNS(=O)(=O)CCNCc1ccccc1OC,inactive
21,O=C(O)c1ccc([N+](=O)[O-])cc1Sc1ccsc1,inactive
22,O=C(CCc1nc(-c2ccccc2)no1)Nc1cccc(C(=O)NC2CC2)c1,inactive
23,COc1cc(C(=O)N2CCN(S(=O)(=O)c3ccc(C(C)C)cc3)CC2)ccc1OCC(=O)N1CCOCC1,inactive
24,COc1ccc(CCNC(=O)c2ccc(NC(=O)CC3SC(N4CCCCC4)=NC3=O)cc2)cc1OC (stereo not drawn),inactive
25,CC1CCCCC1NC(=O)Cn1c(=O)cnc2ccccc21 (stereo not drawn),inactive
